# Results reported in PubChem BioAssay.
# Calls of active or inactive are those of the source.
# Key:
# Albumin (Bos taurus) = Albumin (Bos taurus) (UniProt P02769); assay: bovine serum albumin binders on microarray, profiling panel, artefact control for SMM control protein annotation, biochemical, small-molecule microarray, Alexa647 label, 635/667 nm fluorescence (AID 1118); details: BSA-A647 binding, fluorescence 635 nm, higher = more signal;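 also: score merges 667 nm emission intensity and signal-to-noise per printed compound spot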
# [1] = small-molecule microarray binders of probe aXIP, primary screen, biochemical, NeuroSMM set, 635/667 nm fluorescence (AID 1119); details: higher = more signal, called active from +8 up or from −8 down;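 also: probe is the protein aXip251-270 applied at 1 µg/mL to compound-printed slides; binding of probe to printed compounds measured as 667 nm fluorescence plus signal to noise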
# [2] = small-molecule binders of probe aNOTCH3, primary screen, biochemical, small-molecule microarray, 635/667 nm fluorescence (AID 1120); details: higher = more signal;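 also: probe is a biotin-tagged antibody raised against NOTCH3 rather than NOTCH3 protein; score merges spot fluorescence near 667 nm with spot signal to noise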
# [3] = small-molecule binders of probe aNOTCH2, primary screen, biochemical, small-molecule microarray, 635/667 nm fluorescence (AID 1121); details: higher = more signal;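 also: score merges feature fluorescence read at 667 nm with its signal to noise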
# [4] = biological target: Carbonic anhydrase 2 (Homo sapiens) (UniProt P00918); assay: CAII small-molecule binders, profiling panel, biochemical, small-molecule microarray, Alexa647-labelled CAII (AID 1122); details: CAII-A647 binding fluorescence, higher = more signal
# [5] = COS7 lysate on small-molecule microarray, probe aHis, 635 nm (AID 1123); details: COS7 cell lysate, fluorescence, higher = more signal;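 also: z-score combines 667nm fluorescence intensity with signal-to-noise per printed compound spot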
# [6] = compound binding in COS7 lysate, probe aLAP1, primary screen, cell lysate, small-molecule microarray (AID 1124); details: probe aLAP1, fluorescence, higher = more signal;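 also: lysate comes from COS7 cells expressing LAP1 and is applied at 0.3 µg/mL; score merges spot fluorescence near 667 nm with signal-to-noise over triplicate slides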
# Sam68 (KHDRBS1) = assay: Sam68 small-molecule binders, primary screen, biochemical, small-molecule microarray, 635 nm fluorescence (AID 1125); details: small-molecule microarray binding, higher = more signal;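 also: score merges 667 nm channel intensity with signal to noise over triplicate slides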
# [7] = system: Chordin-like protein 2 (CHRDL2); assay: CHRDL2 small-molecule binders, primary screen, biochemical, small-molecule microarray, 635 nm fluorescence (AID 1126); details: small-molecule microarray binding, fluorescence 635 nm; higher = more signal;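 also: printed compound slides probed with Chrdl2 protein at 4 µg/mL for 1 h at 4 C; score merges 667 nm emission intensity with signal to noise over three replicate slides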
# [8] = biological target: Concanavalin-A (Canavalia ensiformis) (UniProt P02866); assay: ConA small-molecule binders, primary screen, artefact control for SMM control protein annotation, biochemical, small-molecule microarray, Alexa647 label, 635 nm (AID 1127); details: ConA-A647 binding fluorescence, higher = more signal;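 also: z combines 667 nm emission intensity with signal-to-noise across three replicate slides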
# [9] = anti-His antibody binders, primary screen, artefact control for SMM control protein annotation, biochemical, small-molecule microarray, 635 nm fluorescence (AID 1128); details: anti-His Alexa647 antibody binding, higher = more signal;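 also: score merges feature fluorescence with signal-to-noise for each printed compound spot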
# [10] = system: Human papillomavirus type 1a E7 protein (residues 1-88); assay: HPV1a E7 small-molecule binders, primary screen, biochemical, small-molecule microarray, residues 1-88, 635 nm (AID 1129); details: small-molecule microarray binding, fluorescence 635 nm; higher = more signal
# [11] = biological target: Focal adhesion kinase 1 (Homo sapiens) (UniProt Q05397); assay: small-molecule microarray binders of FAK, primary screen, biochemical, 635/667 nm fluorescence, BSA, DTT (AID 1130); details: PTK2 binding, 635 nm fluorescence, higher = more signal;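 also: composite of spot emission at 667 nm and signal to noise over triplicate slides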
# [12] = system: Fibrinogen (Alexa647-labelled); assay: fibrinogen binders on compound microarrays, profiling panel, artefact control for SMM control-protein annotation, biochemical, small-molecule microarray, 635/667 nm fluorescence (AID 1131); details: fibrinogen-A647 binding fluorescence, higher = more signal;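 also: z-score merges 667 nm fluorescence with per-spot signal-to-noise over triplicate slides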
# [13] = biological target: Follistatin (Homo sapiens) (UniProt P19883); assay: follistatin binders on small-molecule microarrays, primary screen, biochemical, small-molecule microarray, 635/667 nm fluorescence (AID 1132); details: FST binding, 635 nm fluorescence, higher = more signal
# [14] = biological target: Fibroblast growth factor 2 (Homo sapiens) (UniProt P09038); assay: FGF2 binders on small-molecule microarrays, primary screen, biochemical, small-molecule microarray, 635/667 nm fluorescence (AID 1133); details: small-molecule microarray binding, FGF2, fluorescence 635/667; higher = more signal
# [15] = mitochondrial membrane potential change in A549 cells, profiling panel, cell-based, JC-1 fluorescence, basal, 24 h, 100 nL (AID 1138); details: higher = more signal;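 also: A549 lung adenocarcinoma cells under basal conditions with no added stimulus; test concentration not given here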
# Lefty1 = Lefty1 binders on small-molecule microarrays, primary screen, biochemical, small-molecule microarray, 635/667 nm fluorescence (AID 1139); details: small-molecule microarray binding, fluorescence 635/667; higher = more signal
# [16] = system: wheat germ agglutinin (Triticum aestivum), Alexa647-labelled; assay: wheat germ agglutinin binders on compound microarrays, profiling panel, artefact control for SMM control-protein annotation, biochemical, small-molecule microarray, 635/667 nm fluorescence (AID 1140); details: WGA-A647 binding, 635 nm fluorescence, higher = more signal;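 also: score merges 667 nm feature emission with signal to noise over triplicate slides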
# [17] = biological target: Luciferin 4-monooxygenase (Photinus pyralis) (UniProt P08659); assay: firefly luciferase enzyme inhibitors, primary screen, biochemical, luminescence, purified enzyme, 2006 set (AID 1141); details: SteadyGlo luminescence, 30 min, higher = more signal, called active from +8 up or from −8 down;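 also: cell-free assay with purified firefly luciferase at 100 ng per well in PBS; test concentration not given here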
# Chain of Luciferin 4-monooxygenase (Photinus pyralis) (P08659 whole entry, looked up): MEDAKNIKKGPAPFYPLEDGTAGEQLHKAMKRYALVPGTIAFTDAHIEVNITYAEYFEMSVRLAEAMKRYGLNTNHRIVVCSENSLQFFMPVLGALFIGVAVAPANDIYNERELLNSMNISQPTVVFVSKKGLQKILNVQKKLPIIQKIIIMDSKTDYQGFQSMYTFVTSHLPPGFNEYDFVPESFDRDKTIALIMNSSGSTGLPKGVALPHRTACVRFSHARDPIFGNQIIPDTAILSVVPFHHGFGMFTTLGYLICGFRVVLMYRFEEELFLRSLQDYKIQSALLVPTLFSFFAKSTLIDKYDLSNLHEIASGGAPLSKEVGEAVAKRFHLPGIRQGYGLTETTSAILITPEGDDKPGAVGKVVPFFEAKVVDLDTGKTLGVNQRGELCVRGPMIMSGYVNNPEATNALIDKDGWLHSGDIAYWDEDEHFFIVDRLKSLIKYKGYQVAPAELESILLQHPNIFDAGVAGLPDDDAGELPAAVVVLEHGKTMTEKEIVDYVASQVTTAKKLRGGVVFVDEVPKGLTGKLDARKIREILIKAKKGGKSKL
# Chain of Concanavalin-A (Canavalia ensiformis) (P02866 whole entry, looked up): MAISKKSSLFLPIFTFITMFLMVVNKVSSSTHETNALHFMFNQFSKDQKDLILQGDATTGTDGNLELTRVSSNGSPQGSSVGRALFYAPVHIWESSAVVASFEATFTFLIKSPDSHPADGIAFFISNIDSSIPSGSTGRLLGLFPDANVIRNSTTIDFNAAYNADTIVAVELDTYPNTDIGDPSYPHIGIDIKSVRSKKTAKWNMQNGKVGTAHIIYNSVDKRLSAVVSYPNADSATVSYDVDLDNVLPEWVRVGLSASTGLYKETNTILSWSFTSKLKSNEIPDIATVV
# Chain of Follistatin (Homo sapiens) (P19883 whole entry, looked up): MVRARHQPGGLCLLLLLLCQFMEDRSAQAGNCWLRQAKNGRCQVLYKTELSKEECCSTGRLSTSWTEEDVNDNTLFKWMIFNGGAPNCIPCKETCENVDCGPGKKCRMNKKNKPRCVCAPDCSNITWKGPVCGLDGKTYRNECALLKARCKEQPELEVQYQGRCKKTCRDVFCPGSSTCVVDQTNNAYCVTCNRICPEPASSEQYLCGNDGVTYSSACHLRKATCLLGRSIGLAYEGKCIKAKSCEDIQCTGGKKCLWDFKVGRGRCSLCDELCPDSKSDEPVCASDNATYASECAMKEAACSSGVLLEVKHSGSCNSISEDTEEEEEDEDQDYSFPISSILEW
# Chain of Albumin (Bos taurus) (P02769 whole entry, looked up): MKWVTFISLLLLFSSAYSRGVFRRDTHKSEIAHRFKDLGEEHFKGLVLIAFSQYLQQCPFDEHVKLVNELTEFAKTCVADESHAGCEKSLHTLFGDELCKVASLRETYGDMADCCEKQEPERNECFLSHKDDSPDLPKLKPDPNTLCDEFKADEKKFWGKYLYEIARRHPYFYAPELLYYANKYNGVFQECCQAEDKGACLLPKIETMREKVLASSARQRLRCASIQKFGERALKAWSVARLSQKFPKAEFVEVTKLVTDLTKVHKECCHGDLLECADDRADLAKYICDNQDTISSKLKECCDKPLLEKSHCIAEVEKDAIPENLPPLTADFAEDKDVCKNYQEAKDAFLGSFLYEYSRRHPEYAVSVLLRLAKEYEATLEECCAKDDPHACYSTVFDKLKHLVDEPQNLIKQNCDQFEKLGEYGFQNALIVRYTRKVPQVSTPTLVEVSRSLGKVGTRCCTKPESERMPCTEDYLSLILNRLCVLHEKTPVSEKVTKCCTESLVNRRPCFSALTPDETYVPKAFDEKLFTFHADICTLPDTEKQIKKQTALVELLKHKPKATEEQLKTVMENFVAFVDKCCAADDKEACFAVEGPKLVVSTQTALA
# Chain of Fibroblast growth factor 2 (Homo sapiens) (P09038 whole entry, looked up): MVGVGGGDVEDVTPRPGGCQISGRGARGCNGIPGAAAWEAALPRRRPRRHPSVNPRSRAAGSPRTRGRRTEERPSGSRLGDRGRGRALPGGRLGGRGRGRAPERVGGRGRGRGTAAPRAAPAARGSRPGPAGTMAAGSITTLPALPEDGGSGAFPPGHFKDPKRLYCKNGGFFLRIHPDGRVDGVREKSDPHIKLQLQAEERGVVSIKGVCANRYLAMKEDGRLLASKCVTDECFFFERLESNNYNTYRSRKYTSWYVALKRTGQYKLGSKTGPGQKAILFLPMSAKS
# Chain of Focal adhesion kinase 1 (Homo sapiens) (Q05397 whole entry, looked up): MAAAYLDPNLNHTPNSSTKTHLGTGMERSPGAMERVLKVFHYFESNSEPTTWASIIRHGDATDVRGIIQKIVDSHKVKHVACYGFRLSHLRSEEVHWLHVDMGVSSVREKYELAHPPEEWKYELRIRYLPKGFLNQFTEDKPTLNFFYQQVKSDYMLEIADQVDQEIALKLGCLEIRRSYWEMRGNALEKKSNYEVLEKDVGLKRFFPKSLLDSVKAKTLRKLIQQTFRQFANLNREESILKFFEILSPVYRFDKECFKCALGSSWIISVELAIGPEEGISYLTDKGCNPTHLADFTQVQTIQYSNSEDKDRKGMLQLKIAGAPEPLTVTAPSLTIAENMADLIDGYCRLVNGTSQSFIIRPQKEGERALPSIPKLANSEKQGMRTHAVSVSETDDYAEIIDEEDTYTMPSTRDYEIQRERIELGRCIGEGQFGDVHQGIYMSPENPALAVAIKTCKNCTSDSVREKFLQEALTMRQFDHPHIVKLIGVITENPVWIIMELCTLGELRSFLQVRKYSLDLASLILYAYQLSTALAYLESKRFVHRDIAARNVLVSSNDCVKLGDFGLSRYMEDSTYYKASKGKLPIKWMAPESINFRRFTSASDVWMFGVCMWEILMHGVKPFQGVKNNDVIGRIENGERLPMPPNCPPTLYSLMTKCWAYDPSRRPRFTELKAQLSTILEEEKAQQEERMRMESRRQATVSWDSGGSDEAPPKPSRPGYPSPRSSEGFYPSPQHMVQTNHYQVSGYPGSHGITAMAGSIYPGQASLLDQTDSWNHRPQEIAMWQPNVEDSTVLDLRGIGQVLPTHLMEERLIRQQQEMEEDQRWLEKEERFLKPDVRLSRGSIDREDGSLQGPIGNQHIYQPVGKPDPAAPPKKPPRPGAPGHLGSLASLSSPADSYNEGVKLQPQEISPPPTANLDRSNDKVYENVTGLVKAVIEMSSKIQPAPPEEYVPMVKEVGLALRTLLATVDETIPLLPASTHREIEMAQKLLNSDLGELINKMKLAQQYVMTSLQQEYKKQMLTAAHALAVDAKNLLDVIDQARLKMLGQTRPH
compound,measurement,setting,value
O=C(NCc1ccccc1)[C@@H]1c2ccccc2C(=O)N(Cc2ccccc2Cl)[C@H]1c1ccc(CO)cc1,composite z-score,Albumin (Bos taurus),-0.0154
same,composite Z-score,[1],1.24 (inactive)
same,composite z-score,[2],0.0749
same,composite z-score,[3],-0.0165
same,composite z-score,[4],0.693
same,composite z-score,[5],2.36
same,composite z-score,[6],0.954
same,composite z-score,Sam68 (KHDRBS1),1.35
same,composite z-score,[7],0.702
same,composite z-score,[8],1.13
same,composite z-score,[9],2.46
same,composite z-score,[10],1.17
same,composite z-score,[11],0.719
same,composite z-score,[12],0.562
same,composite z-score,[13],1.47
same,composite z-score,[14],1.22
same,z-score,[15],1.88
same,composite z-score,Lefty1,0.817
same,composite z-score,[16],0.704
same,z-score,[17],-1.01 (inactive)
O=c1n(-c2ccccc2)c(=O)n2n1CC(COc1ccccc1)=C1[C@@H](CCc3ccccc3)OB(O)C[C@@H]12,composite z-score,Albumin (Bos taurus),0.488
same,composite Z-score,[1],0.237 (inactive)
same,composite z-score,[2],0.0596
same,composite z-score,[3],-0.063
same,composite z-score,[4],0.0107
same,composite z-score,[5],0.516
same,composite z-score,[6],0.362
same,composite z-score,Sam68 (KHDRBS1),1.3
same,composite z-score,[7],0.0848
same,composite z-score,[8],0.515
same,composite z-score,[9],1.01
same,composite z-score,[10],1.04
same,composite z-score,[11],0.12
same,composite z-score,[12],0.501
same,composite z-score,[13],0.763
same,composite z-score,[14],0.853
same,z-score,[15],1.25
same,composite z-score,Lefty1,1.52
same,composite z-score,[16],0.576
same,z-score,[17],-1.2 (inactive)
CC(C)(C)OC(=O)CC[C@@]1(C(=O)N2CCOCC2)N=C(c2ccc(OCCCO)cc2)O[C@@H]1c1ccccc1,composite z-score,Albumin (Bos taurus),1.01
same,composite Z-score,[1],-0.0503 (inactive)
same,composite z-score,[2],0.0927
same,composite z-score,[3],-0.0017
same,composite z-score,[4],0.904
same,composite z-score,[5],3.76
same,composite z-score,[6],0.599
same,composite z-score,Sam68 (KHDRBS1),1.31
same,composite z-score,[7],-1.26
same,composite z-score,[8],0.962
same,composite z-score,[9],3.83
same,composite z-score,[10],1.25
same,composite z-score,[11],0.217
same,composite z-score,[12],0.938
same,composite z-score,[13],1.33
same,composite z-score,[14],0.324
same,z-score,[15],2.16
same,composite z-score,Lefty1,-0.508
same,composite z-score,[16],1.54
same,z-score,[17],-1.99 (inactive)
CC(C)C(=C=CC[C@H](O)c1ccc(OCCO)cc1)C[C@H](O)COCc1ccccc1,composite z-score,Albumin (Bos taurus),0.394
same,composite Z-score,[1],0.813 (inactive)
same,composite z-score,[2],0.0522
same,composite z-score,[3],-0.179
same,composite z-score,[4],0.508
same,composite z-score,[5],1.43
same,composite z-score,[6],1.04
same,composite z-score,Sam68 (KHDRBS1),1.3
same,composite z-score,[7],0.433
same,composite z-score,[8],0.673
same,composite z-score,[9],1.73
same,composite z-score,[10],1.18
same,composite z-score,[11],-0.0245
same,composite z-score,[12],0.749
same,composite z-score,[13],1.31
same,composite z-score,[14],1.03
same,z-score,[15],2.47
same,composite z-score,Lefty1,0.795
same,composite z-score,[16],0.325
same,z-score,[17],-2.55 (inactive)
CC(C)[Si](C#C[Si](C(C)C)(C(C)C)C(C)C)(O[C@H](C)c1cn([C@H](C)c2ccccc2)nn1)C(C)C,composite z-score,Albumin (Bos taurus),-0.0001
same,composite Z-score,[1],-0.097 (inactive)
same,composite z-score,[2],-0.122
same,composite z-score,[3],-0.0632
same,composite z-score,[4],0.66
same,composite z-score,[5],0.386
same,composite z-score,[6],-0.13
same,composite z-score,Sam68 (KHDRBS1),1.16
same,composite z-score,[7],0.0747
same,composite z-score,[8],0.927
same,composite z-score,[9],0.467
same,composite z-score,[10],0.796
same,composite z-score,[11],0.768
same,composite z-score,[12],0.179
same,composite z-score,[13],0.465
same,composite z-score,[14],0.261
same,z-score,[15],1.8
same,composite z-score,Lefty1,0.751
same,composite z-score,[16],0.625
same,z-score,[17],-1.4 (inactive)
C=CCNC(=O)[C@@H]1[C@H]2C(=O)O[C@H](c3ccccc3)[C@H](c3ccccc3)N2[C@H](c2ccc(O)cc2)[C@@]12C(=O)Nc1ccccc12,composite z-score,Albumin (Bos taurus),-0.989
same,composite Z-score,[1],0.0737 (inactive)
same,composite z-score,[2],-0.246
same,composite z-score,[3],-0.22
same,composite z-score,[4],0.55
same,composite z-score,[5],1.12
same,composite z-score,[6],0.324
same,composite z-score,Sam68 (KHDRBS1),0.502
same,composite z-score,[7],-0.939
same,composite z-score,[8],0.516
same,composite z-score,[9],-0.391
same,composite z-score,[10],-0.227
same,composite z-score,[11],0.394
same,composite z-score,[12],-0.0121
same,composite z-score,[13],0.981
same,composite z-score,[14],0.143
same,z-score,[15],0.715
same,composite z-score,Lefty1,0.52
same,composite z-score,[16],0.567
same,z-score,[17],-1.03 (inactive)
[N-]=[N+]=NCc1ccccc1C[C@@]1(C(=O)NCc2ccccc2)N=C(c2ccc(OCCCO)cc2)O[C@@H]1c1ccccc1,composite z-score,Albumin (Bos taurus),0.825
same,composite Z-score,[1],0.109 (inactive)
same,composite z-score,[2],0.0562
same,composite z-score,[3],-0.0389
same,composite z-score,[4],0.28
same,composite z-score,[5],0.86
same,composite z-score,[6],-0.401
same,composite z-score,Sam68 (KHDRBS1),0.474
same,composite z-score,[7],-1.01
same,composite z-score,[8],0.266
same,composite z-score,[9],1.87
same,composite z-score,[10],1.13
same,composite z-score,[11],0.621
same,composite z-score,[12],0.483
same,composite z-score,[13],0.327
same,composite z-score,[14],-0.165
same,z-score,[15],1.79
same,composite z-score,Lefty1,-0.698
same,composite z-score,[16],1
same,z-score,[17],-1.15 (inactive)
COc1ccc(/C=C/C(=O)c2cccc(OCC(=O)OC(C)(C)C)c2)cc1,composite z-score,Albumin (Bos taurus),0.396
same,composite Z-score,[1],-0.0202 (inactive)
same,composite z-score,[2],-0.176
same,composite z-score,[3],-0.133
same,composite z-score,[4],-0.0082
same,composite z-score,[5],0.872
same,composite z-score,[6],0.651
same,composite z-score,Sam68 (KHDRBS1),1.02
same,composite z-score,[7],-0.55
same,composite z-score,[8],0.4
same,composite z-score,[9],0.0179
same,composite z-score,[10],0.67
same,composite z-score,[11],0.168
same,composite z-score,[12],0.158
same,composite z-score,[13],-0.708
same,composite z-score,[14],-0.453
same,z-score,[15],1.57
same,composite z-score,Lefty1,-0.51
same,composite z-score,[16],0.248
same,z-score,[17],-2.64 (inactive)
C=C(C(=O)CC[C@H](OC(C)=O)c1ccc(CO)o1)C(C)C,composite z-score,Albumin (Bos taurus),-0.348
same,composite Z-score,[1],0.481 (inactive)
same,composite z-score,[2],-0.0264
same,composite z-score,[3],-0.0795
same,composite z-score,[4],0.614
same,composite z-score,[5],0.297
same,composite z-score,[6],0.629
same,composite z-score,Sam68 (KHDRBS1),0.596
same,composite z-score,[7],-0.413
same,composite z-score,[8],-0.0824
same,composite z-score,[9],-0.361
same,composite z-score,[10],-0.0631
same,composite z-score,[11],0.384
same,composite z-score,[12],0.4
same,composite z-score,[13],0.853
same,composite z-score,[14],1.01
same,z-score,[15],0.191
same,composite z-score,Lefty1,0.299
same,composite z-score,[16],-0.432
same,z-score,[17],-2.12 (inactive)
CC(C)C(CO)N1C(=O)[C@@H]2[C@H]3C(=O)OCC=C[C@H]3OC23C=CCN(Cc2ccccc2)C(=O)[C@@H]13 (stereo not given in full),composite z-score,Albumin (Bos taurus),-1.27
same,composite Z-score,[1],-0.0662 (inactive)
same,composite z-score,[2],0.271
same,composite z-score,[3],-0.154
same,composite z-score,[4],0.833
same,composite z-score,[5],-0.635
same,composite z-score,[6],-0.733
same,composite z-score,Sam68 (KHDRBS1),-0.69
same,composite z-score,[7],-1.02
same,composite z-score,[8],-2.22
same,composite z-score,[9],-1.88
same,composite z-score,[10],-1.62
same,composite z-score,[11],-0.778
same,composite z-score,[12],-1.48
same,composite z-score,[13],-0.317
same,composite z-score,[14],-0.392
same,z-score,[15],0.792
same,composite z-score,Lefty1,-0.375
same,composite z-score,[16],-1.06
same,z-score,[17],-0.511 (inactive)
